Shiga toxin inh = inhibitors of Shiga toxin in Vero cells; Vero cells, Shiga toxin protein synthesis inhibition reporter; 290,000 compounds, 9.2% hits; inhibition, % at 38.7 µM; in the data active = inhibition mostly above about 28%, no sharp cut-off; inactive = mostly below about 43%
SARS PLpro yeast = blocks SARS-CoV papain-like protease in a yeast assay | AID 485353 | Potency, µM (doses to about 32.9 µM), hits mostly activators | S. cerevisiae expressing SARS-CoV PLpro, growth rescue | 330,000 compounds, 0.19% hits; also: nearly all actives have a fitted effect of over 55% in size
NS1 function inh = inhibitors of influenza NS1 protein function. Potency, µM (titrated, usually from 46.1 µM). 270,000 compounds, 0.4% hits. AID 2326; also: actives are rising curves; nearly all actives have a fitted effect of over 50% in size
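OD600 was taken as the measure of yeast growth restored by compound in an NS1-expressing S. cerevisiae strain. Cells had been washed out of glucose medium and diluted 1:100 into galactose -URA medium, pH 6.0.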
Cycloheximide cs = counter-screen hit for Shiga toxin inhibitors, cycloheximide; 300,000 compounds, 12% hits; max response, %; cell reporter, cycloheximide protein synthesis inhibition counterscreen; in the data active = max response mostly above about 13%, no sharp cut-off; inactive = mostly below about 14%; also: read at 38.3 µM for the half of the compounds with a filed dose
Numbers stand for hits; n = inactive; u = inconclusive; x = not tested or not shown; + = active, no number; [ ] = dose if it differs, or a comment. Most compounds without a hit are left out; they make up all but 12% or so of the library. Unless noted, calls follow the shape of the full dose curve.

SMILES	Shiga toxin inh	SARS PLpro yeast	NS1 function inh	Cycloheximide cs
CCCS(=O)(=O)O	x	x	n	x
CCOc1ccc(C(=O)/C=C/c2ccc(OC)c(OC)c2)cc1	n	n	n	n
N#Cc1ccccc1NC(=S)NC(=O)c1cccnc1	n	n	n	n
NC(=S)N/N=C/c1coc2ccc(F)cc2c1=O	n	n	n	n
c1ccc(SCCOCCN2CCc3ccccc3C2)cc1	n	n	n	n
N#Cc1ccccc1CSc1nnc(Cc2ccccc2)o1	53	n	n	21
CCOC(=O)Cc1csc(SCn2nnc3ccccc3c2=O)n1	n	n	n	n
CN(C(=O)c1ccc(OC2CCN(Cc3ccccn3)CC2)cc1)C1CCCCC1	n	n	n	21
CCCOc1ccc(CNC(=O)C2CCN(C(=O)N3CCOc4ccccc43)CC2)cc1	n	n	n	n
COc1ccc(C(=O)n2nc(-c3ccccc3)nc2N)cc1OC	n	n	n	n
COc1ccc(NCC(=O)N/N=C2\CCc3ccccc32)cc1	66	n	x	29
O=C(/C=C/c1ccco1)N1CCN(c2ncccn2)CC1	92	n	n	19
C/C(=N\NC(=O)c1ccn(C)n1)c1cccc(NC(=O)c2ccc(C)s2)c1	77	n	n	32
Cc1ccc(NC(=O)C(=O)NCc2ccccn2)cc1	87.2	n	n	29.4
CCN(CC)S(=O)(=O)c1ccc(NC(=O)COC(=O)c2ccc(-n3nc(C)cc3C)cc2)cc1	n	n	n	n
NC(=S)Nc1nc2ccccc2s1	64	n	x	38
COCCNC(=O)C(OC(=O)c1nsc(Cl)c1Cl)C(C)C (configuration not stated)	n	n	x	n
CCCOc1ccc(CNC(=O)CCC(=O)n2ncc3cc(C)ccc32)cc1	n	n	n	n
CCc1noc(C)c1C(=O)OCC(=O)Nc1ccc2c(c1)OCO2	x	n	x	x
O=C(c1ccccc1)c1n[nH]c(-c2ccccc2)cc1=O	n	n	x	n
CN(C)C(Cc1ccccc1)C(=O)c1ccccc1 (configuration not stated)	64.8	n	n	33.2
O=C(CCCC(=O)N/N=C\c1ccccn1)N/N=C\c1ccccn1	n	n	n	n
COc1ccc(-c2nc3cc(C)ccn3c2NCc2ccc3c(c2)OCO3)cc1	133	n	n	27
CC1CCCN(c2ccc(C(=O)NCc3ccccc3)cn2)C1 (configuration not stated)	104	n	x	31
COC(=O)c1cccc(NC(=O)c2cccc(OC)c2)c1	104	x	n	53
SMILES	Shiga toxin inh	SARS PLpro yeast	NS1 function inh	Cycloheximide cs
COc1ccc(Cl)c2c1[nH]c1nc(SCc3cccnc3)nnc12	n	n	n	n
Cc1c(/C(O)=C2\C(=O)C(=O)N(CCCN(C)C)C2c2ccccc2)cnn1-c1ccccc1 (configuration not stated)	n	n	n	n
Fc1cc2nc(-c3ccncc3)[nH]c2cc1F	n	n	n	24
Cc1ccc(C(=O)OCC(=O)NCc2ccco2)s1	n	n	x	n
Cc1cccc(C)c1OCc1cc(C(=O)NCc2ccc(Cl)s2)no1	n	n	n	18
COc1ccccc1NC(=O)C1=C(C)NC(=O)NC1c1ccco1 (configuration not stated)	n	n	n	n
COc1cccc(OC)c1C(=O)Nc1nnc(-c2ccc(F)cc2)s1	30	n	n	10
CC(C)(C)[C@@H]1CCC(=O)N(CC[C@H](N=[N+]=[N-])c2ccccc2)CC1	33	n	n	13
O=C1C(NS(=O)(=O)c2ccc(Br)cc2)=C(N2CCCCC2)C(=O)c2ccccc21	n	n	n	n
COc1ccc(N2CC(C(=O)Nc3nnc(SCCC4OCCO4)s3)CC2=O)cc1 (configuration not stated)	n	n	n	n
O=C(CC1CCCCC1)N=C1SC2CS(=O)(=O)CC2N1c1ccccc1 (configuration not stated)	n	n	n	n
CCOC(=O)c1cc2ccc(OC)cc2oc1=O	65.6	n	n	18.4
CCc1ccc(C(=O)N/N=C/c2cccc3ccccc23)nc1	n	n	n	19
COc1ccc(C(=O)Nc2ccc([N+](=O)[O-])cn2)c(OC)c1	107.3	n	n	35.6
Cc1cccc(/C=C/C(=O)c2cc(Br)ccc(=O)c2O)c1	n	n	n	n
CN(C)C(=O)c1ccc(NC(=O)COC(=O)C2CCN(S(=O)(=O)c3ccc4c(c3)OCCO4)CC2)cc1	x	n	x	x
COc1ccc(C(=O)Nc2ccccc2C(=O)NCc2cccnc2)cc1	n	n	n	n
O=C(NS(=O)(=O)c1ccc(Cl)cc1)c1ccccc1	n	n	n	n
Cc1ccnc2nc(C(=O)OCC(=O)c3ccc(Cl)cc3)nn12	x	n	x	x
Oc1ccc(Br)cc1-c1cc(-c2ccco2)[nH]n1	n	n	n	n
CCC(=O)c1ccc(OCC(O)Cn2nnc3ccccc32)cc1 (configuration not stated)	65	n	x	45
COc1ccc2cc3cc(C(=O)NCCCN4CCC(C)CC4)oc3nc2c1	128.2	n	n	43.0
Clc1ccccc1CSc1nnc(-c2ccncc2)o1	54	n	n	47
COc1ccccc1N1CC(C(=O)Nc2nnc(SCC(=O)N3CCOCC3)s2)CC1=O (configuration not stated)	n	n	n	n
Cc1[nH]n(C(N)=S)c(=O)c1N=Nc1cc(C(F)(F)F)ccc1Cl	n	n	n	n
SMILES	Shiga toxin inh	SARS PLpro yeast	NS1 function inh	Cycloheximide cs
CCOC(=O)c1c(C)[nH]c(C(=O)COC(=O)CNC(=O)c2ccc(Br)cc2)c1C	n	n	n	n
CCCc1nnc(NC(=O)CCC(=O)N2CCN(c3ccccc3)CC2)s1	n	n	n	n
O=C(NCCc1ccccc1)c1ccccc1NC(=O)C1CCCCC1C(=O)O (configuration not stated)	55.6	n	n	28.5
O=C(Nc1nnc(/C=C/c2ccccc2)s1)c1ccco1	63	n	n	30
O=C(CSc1ccsc1[N+](=O)[O-])Nc1cc(F)ccc1F	44.6	n	x	19.5
C/C(=N\NC(=O)c1cc(O)cc(O)c1)c1ccc(NC(=O)Cc2ccccc2)cc1	70	u	n	22
CN(C)S(=O)(=O)c1ccc(Cl)c(NC(=O)COC(=O)/C=C/c2ccc3ccccc3n2)c1	x	n	x	x
O=C(O)c1cc([N+](=O)[O-])ccc1NCc1ccccc1	n	n	n	n
Cc1ccccc1N1CCN(CC(=O)Nc2ccccc2C(=O)NC2CC2)CC1	x	n	x	x
COc1cc2c(cc1OC)CN(c1ccc(C(F)(F)F)cn1)CC2	52.7	n	n	21.1
COc1ccc(CC(=O)Nc2nc3ccc(F)cc3s2)cc1S(=O)(=O)N1CCOCC1	70	n	n	40
Cc1csc(N)n1	n	n	n	n
Cc1cccc2nc(-c3cccc(NC(=O)Cc4ccccc4)c3)cn12	n	n	n	n
Cc1cccc(NC(=O)c2c(O)c3ccccc3n(C)c2=O)c1	x	n	n	24.9
CCC(=O)Nc1ccc(Br)cn1	n	n	n	n
CCN(Cc1ccc2c(c1)OCO2)C(=O)/C=C/c1cccc(Br)c1	n	n	n	n
COC(=O)Cc1ccc(NC(=O)c2ccc(C)c(C)c2)cc1	51.2	n	n	45.1
COc1cc(-c2nc3cnccn3c2Nc2ccc(C)cc2)ccc1O	n	n	n	n
COc1ccc(OCCSc2ncnc3nc[nH]c23)cc1	n	n	n	37
C/C(=N\NC(=O)c1ccc(Cl)cc1)c1ccc2[nH]ccc2c1	n	n	n	24.4
CC1(C)CC(=O)c2sc(NS(=O)(=O)c3ccc([N+](=O)[O-])cc3)nc2C1	n	n	n	46
CCN1C(=O)c2ccc(C(=O)Nc3nccs3)cc2C1=O	31	n	n	12
